PubChem BioAssay (Tox21)
Calls of active or inactive are those of the source. Calls follow the shape of the dose curve; as a rule, active = well fitted activation curve with a large enough effect in the repeat runs; inconclusive = weak or mixed curves; inactive = flat fitted curve, though single readings scatter.
% is scaled to controls: 0 for no effect and ±100 for the full control effect; potency is read from the fitted curve at half-maximal effect.

Experiment: A CellTox Green Cytotoxicity Assay to monitor cytotoxicity in HepG2 cells - 0 hour (AID 1224882); also: nearly all actives have a fitted effect of over 35% in size
Conditions: CellTox Green fluorescence; series mostly up to 76.8 µM; cytotoxicity: at the top concentration
Text: National Center for Advancing Translational Sciences [NCATS]
NIH Chemical Genomics Center [NCGC]
U.S. Environmental Protection Agency [EPA]
National Institutes of Environmental Health Sciences [NIEHS]
National Toxicology Program [NTP]
Cell-based models are critical for drug discovery. Determining the natural cytotoxic effects resulting from test compounds is an essential research activity. A CellTox Green Cytotoxicity Assay to monitor cytotoxicity in real time of continues cell culture during 40 hours of the compound treatment was used to screen Tox21 10K library compounds in HepG2 cells. CellTox Green Cytotoxicity Assay is a nonlytic, homogeneous, biofluorescent method to measure cytotoxicity in cell culture after experimental manipulation. The assay system uses a proprietary asymmetric cyanine dye that is excluded from viable cells but preferentially stains the dead cell's DNA. […] Viable cells produce no appreciable increases in fluorescence. Therefore, the fluorescence signal produced by the binding interaction with dead cell DNA is proportional to cytotoxicity.
The mixture of HepG2 cell suspension and reagents were dispensed at 600cells/6 ul/well in 1536-well tissue culture treated black solid bottom plates using a Multidrop dispenser. After the assay plates were incubated at a 37 C/5% CO2 incubator for 5 hours, 23 nL of compounds dissolved in DMSO, positive and negative controls was transferred to the assay plate by a pintool work station. The plates were incubated at 37 C for 40 hours. The fluorescence intensity were measured at 0h, 8h, 16h, 24h, 32h and 40h time points using ViewLux plate reader during compound treatment.
For `O=C(Nc1ccc([N+](=O)[O-])cc1)Nc1ccc([N+](=O)[O-])cc1` (tested in a mixture with another compound), the “cytotoxicity” value was 3.95% [at 35.3 µM] (inactive). In the case of `CCc1cccc(CC)c1`, the “cytotoxicity” value is reported as 0.954% (inactive). For `N#CCCOCCC#N`, the “cytotoxicity” value was -2.26% (inactive). In the case of `CC(C)C(=O)C(C)C`, the “cytotoxicity” value is reported as 4.18% (inactive). For `COc1cc(/C=C/C(=O)CC(=O)/C=C/c2ccc(O)c(OC)c2)ccc1O`, the Potency was 43.9 µM (active). With `Cc1ccc(C2OC[C@@H]3OC(c4ccc(C)cc4)O[C@H]([C@H](O)CO)[C@@H]3O2)cc1` (stereo not given in full) the “cytotoxicity” value was 1.55% (inactive). In the case of `CCOC=C(C(=O)OCC)C(=O)OCC`, the “cytotoxicity” value is reported as 0.895% (inactive). In the case of `CCOc1nc(F)cc2nc(S(=O)(=O)Nc3c(Cl)cccc3C(=O)OC)nn12`, the “cytotoxicity” value is reported as 12.4% (inactive). In the case of `Nc1ccc(Cl)c([N+](=O)[O-])c1`, the “cytotoxicity” value is reported as 1.36% (inactive). For `CCN(CC)c1ccc(C=O)cc1`, the “cytotoxicity” value was -6.49% (inactive). For `Nc1ccc2c(S(=O)(=O)O)cccc2c1S(=O)(=O)O`, the “cytotoxicity” value was -2.84% [at 35.3 µM] (inactive). In the case of `CC(C)(C)C1=CC(=O)C(C(C)(C)C)=CC1=O`, the “cytotoxicity” value is reported as -14.6% [at 35.3 µM] (inactive). In the case of `O=C1CCC(=O)N1`, the “cytotoxicity” value is reported as 6.17% (inactive). In the case of `CCCCCCCC/C=C\CCCCCCCC(=O)N(CCO)CCO`, the “cytotoxicity” value is reported as -10.5% (inactive). With `CC(C)=NNC(N)=S` the “cytotoxicity” value was -5.79% (inactive). In the case of `C=Cc1ccncc1`, the “cytotoxicity” value is reported as -0.0186% (inactive). In the case of `COc1c(Br)cc(Br)c(C)c1Br`, the “cytotoxicity” value is reported as 0.589% (inactive). For `CCCCCN=C(N)N/N=C/c1c[nH]c2ccc(OC)cc12`, the “cytotoxicity” value was -0.0907% [at 35.3 µM] (inactive). With `C/C=C/C(=O)C1=C(C)C=CCC1(C)C` the “cytotoxicity” value was 4.29% (inactive). With `CN1CCN(c2ccccc2/C=C2\SCCN(c3ccc(Cl)c(Cl)c3)C2=O)CC1` the “cytotoxicity” value was -0.695% (inactive). For `S=C1NC=NC2N=CNC12` (stereo not given), the “cytotoxicity” value was -0.195% (inactive). In the case of `CSc1ccc(O)cc1C`, the “cytotoxicity” value is reported as -6.01% (inactive). In the case of `CC1CCC(C(C)(C)O)CC1` (stereo not given), the “cytotoxicity” value is reported as -7.53% (inactive). For `NC(=O)c1ccccc1Cl`, the “cytotoxicity” value was 5.84% (inactive). With `COc1cccc(-c2ccc(/C=C\CN3CCCCCC3)cc2Cl)c1` the “cytotoxicity” value was 0.278% (inactive). For `Cn1ccnc1`, the “cytotoxicity” value was 3.36% (inactive). For `CCC(C)(C)c1ccc(CC(C)CN2C[C@@H](C)O[C@@H](C)C2)cc1` (stereo not given in full), the “cytotoxicity” value was 1.1% [at 35.3 µM] (inactive). With `O=C(c1ccccc1)c1ccc(Cl)cc1` the “cytotoxicity” value was 1.4% (inactive). In the case of `Cc1ccc2nc(-c3ccc(N)cc3)sc2c1S(=O)(=O)O`, the “cytotoxicity” value is reported as 3.77% [at 35.3 µM] (inactive). With `N#Cc1nc(Cl)c(Cl)c(Cl)c1Cl` the “cytotoxicity” value was 0.195% (inactive). In the case of `CN(C[C@@H](CC[N+]12CCC(C3CCCCC3)(CC1)CC2)c1ccc(Cl)c(Cl)c1)C(=O)c1cc(C(F)(F)F)cc(C(F)(F)F)c1`, the “cytotoxicity” value is reported as 19.3% (inactive). In the case of `CO[Si](OC)(c1ccccc1)c1ccccc1`, the “cytotoxicity” value is reported as -3.08% (inactive). In the case of `Cc1cccc(C)c1C`, the “cytotoxicity” value is reported as -0.592% (inactive). With `C=C(C)C1CCC(C)CC1O` (stereo not given) the “cytotoxicity” value was 5.1% (inactive). In the case of `Cc1ccc(S(=O)(=O)C(I)I)cc1`, the “cytotoxicity” value is reported as -11.1% (inactive). In the case of `O=C1c2ccccc2C(=O)c2c(Cl)cccc21`, the “cytotoxicity” value is reported as -0.0984% [at 35.3 µM] (inactive). For `O=C(N[C@H](CO)[C@H](O)c1ccc([N+](=O)[O-])cc1)C(Cl)Cl`, the “cytotoxicity” value was 8.38% (inactive). With `CCc1cccc(C)c1N(C(=O)C(=O)O)C(C)COC` (stereo not given) the “cytotoxicity” value was 5.64% (inactive). With `COc1cc2ncnc(Nc3cccc(Cl)c3)c2cc1OC` the cytotoxicity was -14.6% [at 15.8 µM] (inactive). With `CC/C=C(\C)C=O` the “cytotoxicity” value was 1.67% (inactive).
